{
  "source": "PubChem BioAssay AID1851",
  "about": "(National Center for Advancing Translational Sciences (NCATS), 2009)",
  "note": "Screen size: about 16,000 compounds; about 5,100 (32%) were called active. Not shown: some 25% with an inconclusive outcome. This is one part of the list. Unmarked numbers belong to inactive results. The call rests on the fitted dose curve; in most records, active means well fitted curve in the direction sought with a large enough effect; inconclusive means small, poorly fitted or top-dose-only effect, or effect the other way; inactive means no such curve, though single readings can be large or run the other way. On the % scale 0 is the no-effect control and ±100 the full control effect.",
  "data": [
    {"biological_target": "Cytochrome P450 3A4 (Homo sapiens) (UniProt P08684)", "sequence (P08684 whole entry, looked up)": "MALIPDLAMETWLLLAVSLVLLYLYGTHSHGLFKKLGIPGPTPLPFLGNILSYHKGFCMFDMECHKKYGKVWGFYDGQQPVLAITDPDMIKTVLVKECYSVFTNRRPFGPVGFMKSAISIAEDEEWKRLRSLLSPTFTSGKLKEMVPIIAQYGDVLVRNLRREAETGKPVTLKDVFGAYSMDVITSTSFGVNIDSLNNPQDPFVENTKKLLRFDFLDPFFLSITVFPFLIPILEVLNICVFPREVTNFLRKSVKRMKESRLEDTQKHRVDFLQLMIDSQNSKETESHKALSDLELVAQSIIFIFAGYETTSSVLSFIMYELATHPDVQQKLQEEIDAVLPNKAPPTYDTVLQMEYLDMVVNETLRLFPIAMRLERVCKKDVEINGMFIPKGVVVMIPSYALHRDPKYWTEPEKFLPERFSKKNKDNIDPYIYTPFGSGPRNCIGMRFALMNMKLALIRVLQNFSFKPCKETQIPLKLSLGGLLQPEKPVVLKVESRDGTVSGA", "test": "Cytochrome panel assay with activity outcomes", "conditions": "recombinant CYP, pro-luciferin dealkylation, luminescence, p450-cyp3a4; series mostly up to 57.1 µM; activity, negative = inhibition: at the top concentration", "values": [
      {"smiles": "CN(C)S(=O)(=O)c1nc(Cl)c2[nH]cnc2n1", "activity, negative = inhibition": "-5.34% [at 11.4 µM]"},
      {"smiles": "Cc1cccc(-n2cccc2)c1C#N", "activity, negative = inhibition": "0.0083%"},
      {"smiles": "CN(C)Cc1ccccc1-c1nccc(N(C)C)n1", "AC50": "10 µM (active)"},
      {"smiles": "Cc1cc2c(nc1C)CCCCN2C[C@H](C)O/N=C\\[C@@H](C)[C@H](OCc1ccccc1)C(C)C", "AC50": "3.98 µM (active)"},
      {"smiles": "Cc1nn(C)c(C)c1CNC(=O)c1cnn2c1NC(c1ccccc1)CC2C(F)(F)F", "note": "(stereo unspecified)", "AC50": "12.6 µM (active)"},
      {"smiles": "CC(C)(CC(=O)Nc1ccccc1)C(=O)O", "activity, negative = inhibition": "-5.79% [at 11.4 µM]"},
      {"smiles": "CCN(CC)CCCNC(=O)CC1Sc2ccccc2NC1=O", "note": "(stereo unspecified)", "activity, negative = inhibition": "6.35%"},
      {"smiles": "COC(=O)[C@@]1(Cc2ccc(OC)cc2)[C@H]2c3cc(C(=O)N4CCCC4)n(CCc4c[nH]c5ccc(O)cc45)c3C[C@H]2CN1C(=O)c1ccccc1", "AC50": "1.58 µM (active)"},
      {"smiles": "C/C(CCN1CCCCc2nc(C)c(C)cc21)=N\\OC[C@@H](O)COCc1ccco1", "AC50": "3.98 µM (active)"},
      {"smiles": "CCC1CCCCN1CCn1c(=S)[nH]c2cc(OC)c(OC)cc2c1=O", "note": "(stereo unspecified)", "AC50": "14.1 µM (active)"},
      {"smiles": "O=c1c(-c2cccs2)nc2cnc(N3CCNCC3)nc2n1C1CC1", "AC50": "6.31 µM (active)"},
      {"smiles": "COCCn1c(=O)c(CCc2ccccc2)nc2cnc(OC)nc21", "AC50": "12.6 µM (active)"},
      {"smiles": "CCN(CC)C[C@@H](O)c1ccc2ccc3ccccc3c2c1", "activity, negative = inhibition": "-25.1% [at 11.4 µM]"},
      {"smiles": "C=CCN(CC=C)C(=S)NC(=O)c1ccc(OC)c(Br)c1", "AC50": "0.891 µM (active)"},
      {"smiles": "O=C(N/N=C1/C[C@@H](O)[C@@H](O)[C@@H]2[C@@H]3C(=O)N(Cc4ccccc4)C(=O)[C@H]3CC[C@@H]12)OCc1ccccc1", "activity, negative = inhibition": "-17.8% [at 11.4 µM]"},
      {"smiles": "CN(C)c1ccc(-c2nccc(Nc3ccc(F)cc3)n2)cc1", "AC50": "12.6 µM (active)"},
      {"smiles": "O=C(N/N=C/c1c[nH]c2ccccc12)c1cc(-c2ccc(-c3ccccc3)cc2)n[nH]1", "activity, negative = inhibition": "-5.85% [at 2.29 µM]"},
      {"smiles": "O=c1c(-c2ccc(F)cc2)nc2cnc(N3CCNCC3)nc2n1Cc1ccc(F)cc1", "AC50": "7.94 µM (active)"},
      {"smiles": "C=CC[C@@H]1C=C[C@@H](O/N=C\\[C@@H](OC)[C@H](C)/C=C\\CC(=O)OC)[C@@H](CO)O1", "AC50": "3.16 µM (active)"},
      {"smiles": "C/C(=N\\N=C1\\NC(=O)CC(C(=O)O)S1)c1cccs1", "note": "(stereo unspecified)", "activity, negative = inhibition": "1.69%"},
      {"smiles": "O=C(/C=C/c1cccc([N+](=O)[O-])c1)NCCN1CCOCC1", "activity, negative = inhibition": "-20.8%"},
      {"smiles": "O=C1CC(N2CCN(CCc3ccccn3)CC2)C(=O)N1c1ccc(Cl)cc1", "note": "(stereo unspecified)", "activity, negative = inhibition": "-14.5%"},
      {"smiles": "COC(=O)c1cc(/C=C/c2ccccc2)on1", "activity, negative = inhibition": "-3.05% [at 2.29 µM]"},
      {"smiles": "Clc1ccc(CSCCc2ccncc2)cc1Cl", "AC50": "1 µM (active)"},
      {"smiles": "CCCn1c(/C=C/c2ccccc2)nc2ccccc21", "AC50": "17.8 µM (active)"},
      {"smiles": "CCCNc1c(F)c(F)c2c(C)c3ccccc3nc2c1F", "AC50": "6.31 µM (active)"},
      {"smiles": "N#Cc1cccc(NC(=O)N2CCCC3(CCN(C(=O)c4cccc(F)c4)CC3)C2)c1", "AC50": "15.8 µM (active)"},
      {"smiles": "CCCc1nn2c(=O)c(C(c3ccc(C)cc3)c3c(O)nc4sc(CCC)nn4c3=O)c(O)nc2s1", "activity, negative = inhibition": "-0.554% [at 2.29 µM]"},
      {"smiles": "CC1CCN(C(=S)c2ccc(O)cc2)CC1", "activity, negative = inhibition": "11.7% [at 2.29 µM]"},
      {"smiles": "COc1ccc(CCN(C(=O)C(F)(F)F)C(C(=O)NC2CCCC2)c2cccs2)cc1", "note": "(stereo unspecified)", "AC50": "3.55 µM (active)"},
      {"smiles": "CCOc1ccc(NC2=NCC(=O)N2Cc2cccs2)cc1", "AC50": "17.8 µM (active)"},
      {"smiles": "O=c1oc2cc(Oc3c([N+](=O)[O-])cc(C(F)(F)F)cc3[N+](=O)[O-])ccc2c2c1CCCC2", "AC50": "14.1 µM (active)"},
      {"smiles": "COc1ccc(OCc2nnc(SCC(=O)N3c4ccccc4Sc4ccc(Cl)cc43)o2)cc1", "AC50": "3.55 µM (active)"},
      {"smiles": "CC(C)(C)c1ccc(C(=O)c2c[nH]c(C(=O)NCCCn3ccnc3)c2)cc1", "AC50": "0.282 µM (active)"},
      {"smiles": "O=C(Nc1ccc2ccccc2c1)[C@@H]1C[C@H]1[C@@H](NP(=O)(c1ccccc1)c1ccccc1)c1ccccc1", "activity, negative = inhibition": "-44.6%"},
      {"smiles": "COC(=O)CNC(=O)CCCCC(=O)NCC(=O)OC", "activity, negative = inhibition": "2.89%"},
      {"smiles": "NC(=O)c1ccc(-c2ncc(-c3ccccc3)o2)cc1", "activity, negative = inhibition": "-23.2%"},
      {"smiles": "CC(/C=N/NC(=O)c1cccc([N+](=O)[O-])c1)=C\\c1ccccc1", "activity, negative = inhibition": "-14.1%"},
      {"smiles": "O=C(c1ccncc1)N1CCC2(CC1)CN(c1cccc(-c3ccccc3)c1)C2", "AC50": "7.94 µM (active)"},
      {"smiles": "O=C(c1cccc(F)c1)N1CCC2(CC1)CN(c1ccncc1)C2", "activity, negative = inhibition": "22.2%"},
      {"smiles": "COc1cccc(Nc2nc(-c3ccc(O)cc3)cs2)c1", "AC50": "7.08 µM (active)"},
      {"smiles": "O[C@H](COc1ccccc1)CN1CCCCC1", "activity, negative = inhibition": "-3.03% [at 11.4 µM]"},
      {"smiles": "O=C(/C(=C/c1ccc(Cl)cc1)c1nc2ccccc2[nH]1)c1ccccc1", "AC50": "3.55 µM (active)"},
      {"smiles": "O=C(Nc1nnc(SCc2ccc(Cl)cc2Cl)s1)C1COc2ccccc2O1", "note": "(stereo unspecified)", "AC50": "4.47 µM (active)"},
      {"smiles": "COc1ccc(C(=O)NCCCN2CCOCC2)cc1OC", "activity, negative = inhibition": "-3.95%"},
      {"smiles": "Cc1cc(NCc2ccccn2)ccc1Br", "AC50": "12.6 µM (active)"},
      {"smiles": "Cn1c(=O)c(-c2cccc(Cl)c2)nc2cncnc21", "AC50": "inactive"},
      {"smiles": "Cc1nn(C)cc1CNC(=O)CCC(=O)O", "activity, negative = inhibition": "2.19%"},
      {"smiles": "COc1ccc(C2=NOC(C(=O)NCCN3CCOCC3)C2)cc1", "note": "(stereo unspecified)", "activity, negative = inhibition": "-26.8%"},
      {"smiles": "CO[C@@H]1COC(=O)[C@@H](CCSC)NC(=O)C/C=C\\[C@@H](C)COC(=O)[C@H](C)NC(=O)C/C=C\\[C@H]1C", "activity, negative = inhibition": "-17.8% [at 11.4 µM]"},
      {"smiles": "Cn1cc(-c2nc3cncnc3n(Cc3ccc(F)cc3)c2=O)c2ccccc21", "activity, negative = inhibition": "-13.8%"},
      {"smiles": "Cc1ncc([N+](=O)[O-])n1CC(=O)NCc1ccccc1", "activity, negative = inhibition": "0.475%"},
      {"smiles": "CCCNC(=O)c1c(C)cc(=O)oc1C", "activity, negative = inhibition": "-7.96%"},
      {"smiles": "CC(=O)[C@H]1CC[C@@H]2[C@H]3CC=C4C[C@@H](O)CC[C@]4(C)[C@H]3CC[C@]12C", "activity, negative = inhibition": "-3.69% [at 25.6 µM]"},
      {"smiles": "CN(C)c1nc(C#N)nc(N2CCOCC2)n1", "activity, negative = inhibition": "2.43%"},
      {"smiles": "Cc1ccc(NC(=O)C2CCN(S(C)(=O)=O)CC2)cc1", "activity, negative = inhibition": "0.664% [at 2.29 µM]"},
      {"smiles": "CC(C)CN=C(N)N=C(N)N", "activity, negative = inhibition": "-1.21% [at 11.4 µM]"},
      {"smiles": "CC1=NNC(=S)NCCCN2CCN(CCCNC(=S)NN=C(C)C=NNC(=S)NCCCN3CCN(CCCNC(=S)NN=C1)CC3)CC2", "activity, negative = inhibition": "-1.88% [at 11.4 µM]"},
      {"smiles": "COc1ccc(/C=N/NC(=O)c2cccc([N+](=O)[O-])c2)cc1OS(=O)(=O)c1ccc(C)cc1", "activity, negative = inhibition": "-20.3% [at 2.29 µM]"},
      {"smiles": "CCCc1nnc(SCC(=O)N2CCCCC2)n1CC1CCCO1", "note": "(stereo unspecified)", "AC50": "15.8 µM (active)"},
      {"smiles": "CN(C)CCCN1c2ccc(O)cc2Sc2ccc(Cl)cc21", "activity, negative = inhibition": "-18.1% [at 11.4 µM]"}
    ]}
  ]
}
